Reference: PubChem BioAssay AID1159580 (chemical genetic matrix, 2015)
Hit rate of the full screen: of about 5,500 compounds, about 2,000 (36%) were called active. Roughly 18% stayed inconclusive and do not appear here. Rule as the data show it: active = normalized growth mostly below about 0.91 (no sharp cut-off); inconclusive = no clear call, values can overlap the other calls; inactive = mostly above about 0.92. This is one part of the list.

Assay: chemical genetic growth profiling, strain panel (AID 1159580);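 also: tested at 20 µM; growth read once vehicle control cultures reached saturation at 30 °C; 1 = growth at the plate median or of vehicle wells; lower values mean less growth of the strain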
Conditions: growth OD

Measured: normalized growth

CC(=O)NC(C(=O)O)C(C)(C)SN=O (centres undefined)
inactive: S. cerevisiae deletion strains, locus YJR043C, strain POL32, hits give low values 0.995 | S. cerevisiae deletion strains, locus YJR075W, strain HOC1, hits give low values 1.03 | S. cerevisiae deletion strains, locus YKL009W, strain mrt4, hits give low values 0.957 | S. cerevisiae deletion strains, locus YKL068W, hits give low values 0.99 | S. cerevisiae deletion strains, locus YKL085W, strain MDH1 (second series), hits give low values 0.987 | S. cerevisiae deletion strains, locus YKL085W, strain MDH1, hits give low values 0.987 | S. cerevisiae deletion strains, locus YKL160W, strain elf1, hits give low values 0.996 | S. cerevisiae deletion strains, locus YKL190W, strain CNB1, hits give low values 1.01 | S. cerevisiae deletion strains, locus YKR001C, strain vps1, hits give low values 1 | S. cerevisiae deletion strains, locus YKR026C, strain gcn3, hits give low values 0.989 | S. cerevisiae deletion strains, locus YKR091W, strain srl3, hits give low values 0.986 | S. cerevisiae deletion strains, locus YLL001W, strain dnm1, hits give low values 1 | S. cerevisiae deletion strains, locus YLL026W, hits give low values 1 | S. cerevisiae deletion strains, locus YLL041C, strain sdh2, hits give low values 0.99 | S. cerevisiae deletion strains, locus YLR027C, strain aat2, hits give low values 1 | S. cerevisiae deletion strains, locus YLR039C, strain RIC1, hits give low values 1 | S. cerevisiae deletion strains, locus YLR058C, strain SHM2, hits give low values 1.01 | S. cerevisiae deletion strains, locus YLR102C, strain apc9, hits give low values 0.993 | S. cerevisiae deletion strains, locus YLR221C, strain rsa3, hits give low values 1 | S. cerevisiae deletion strains, locus YLR258W, strain gsy2, hits give low values 0.994 | S. cerevisiae deletion strains, locus YLR262C, strain YPT6 (second series), hits give low values 1.02 | S. cerevisiae deletion strains, locus YLR262C, strain YPT6, hits give low values 1.01 | S. cerevisiae deletion strains, locus YLR268W, strain sec22, hits give low values 1 | S. cerevisiae deletion strains, locus YLR320W, strain mms22, hits give low values 0.972 | S. cerevisiae deletion strains, locus YLR330W, strain CHS5, hits give low values 0.994 | S. cerevisiae deletion strains, locus YLR342W, strain FKS1 (second series), hits give low values 1.01 | S. cerevisiae deletion strains, locus YLR342W, strain FKS1, hits give low values 1.01 | S. cerevisiae deletion strains, locus YLR357W, strain rsc2, hits give low values 0.989 | S. cerevisiae deletion strains, locus YLR370C, strain arc18, hits give low values 0.991 | S. cerevisiae deletion strains, locus YLR371W, strain rom2, hits give low values 0.984 | S. cerevisiae deletion strains, locus YLR384C, strain iki3, hits give low values 0.974 | S. cerevisiae deletion strains, locus YLR418C, strain cdc73, hits give low values 1.06 | S. cerevisiae deletion strains, locus YML016C, strain PPZ1, hits give low values 1.01 | S. cerevisiae deletion strains, locus YML032C, strain rad52, hits give low values 0.979 | S. cerevisiae deletion strains, locus YML120C, strain ndi1, hits give low values 1 | S. cerevisiae deletion strains, locus YML124C, strain tub3, hits give low values 0.993 | S. cerevisiae deletion strains, locus YMR058W, strain fet3, hits give low values 0.993 | S. cerevisiae deletion strains, locus YMR078C, strain ctf18, hits give low values 0.982 | S. cerevisiae deletion strains, locus YMR125W, strain sto1, hits give low values 0.98 | S. cerevisiae deletion strains, locus YMR129W, hits give low values 0.993 | S. cerevisiae deletion strains, locus YMR205C, strain PFK2, hits give low values 1.01 | S. cerevisiae deletion strains, locus YMR223W, strain ubp8, hits give low values 0.995 | S. cerevisiae deletion strains, locus YMR231W, strain pep5, hits give low values 0.979 | S. cerevisiae deletion strains, locus YMR263W, strain SAP30, hits give low values 1.03 | S. cerevisiae deletion strains, locus YMR307W, strain GAS1, hits give low values 0.995 | S. cerevisiae deletion strains, locus YNL067W, strain RPL9B, hits give low values 1.02 | S. cerevisiae deletion strains, locus YNL071W, strain lat1, hits give low values 0.989 | S. cerevisiae deletion strains, locus YNL128W, strain TEP1, hits give low values 1.03 | S. cerevisiae deletion strains, locus YNL153C, strain GIM3, hits give low values 1.01 | S. cerevisiae deletion strains, locus YNL209W, strain ssb2, hits give low values 0.993 | S. cerevisiae deletion strains, locus YNL233W, strain BNI4, hits give low values 1.01 | S. cerevisiae deletion strains, locus YNL248C, strain rpa49, hits give low values 0.994 | S. cerevisiae deletion strains, locus YNL250W, strain rad50, hits give low values 0.989 | S. cerevisiae deletion strains, locus YNL271C, strain bni1, hits give low values 1 | S. cerevisiae deletion strains, locus YNL298W, strain CLA4, hits give low values 0.983 | S. cerevisiae deletion strains, locus YNL307C, strain MCK1, hits give low values 1.01 | S. cerevisiae deletion strains, locus YNL322C, strain KRE1 (second series), hits give low values 0.997 | S. cerevisiae deletion strains, locus YNL322C, strain KRE1, hits give low values 1.01 | S. cerevisiae deletion strains, locus YNR049C, strain mso1, hits give low values 0.981 | S. cerevisiae deletion strains, locus YNR052C, strain pop2, hits give low values 0.991 | S. cerevisiae deletion strains, locus YOL006C, strain TOP1, hits give low values 1.09 | S. cerevisiae deletion strains, locus YOL012C, strain htz1 0.758 | S. cerevisiae deletion strains, locus YOL147C, strain pex11, hits give low values 0.995 | S. cerevisiae deletion strains, locus YOR001W, strain rrp6, hits give low values 0.971 | S. cerevisiae deletion strains, locus YOR061W, strain CKA2, hits give low values 1.01 | S. cerevisiae deletion strains, locus YOR069W, strain VPS5, hits give low values 1 | S. cerevisiae deletion strains, locus YOR070C, strain gyp1, hits give low values 0.979 | S. cerevisiae deletion strains, locus YOR080W, strain dia2, hits give low values 0.994 | S. cerevisiae deletion strains, locus YOR083W, strain WHI5, hits give low values 1 | S. cerevisiae deletion strains, locus YOR106W, strain vam3, hits give low values 0.999 | S. cerevisiae deletion strains, locus YOR136W, strain idh2, hits give low values 0.984 | S. cerevisiae deletion strains, locus YOR144C, strain elg1, hits give low values 0.989 | S. cerevisiae deletion strains, locus YOR184W, strain ser1, hits give low values 0.978 | S. cerevisiae deletion strains, locus YOR265W, strain rbl2, hits give low values 0.991 | S. cerevisiae deletion strains, locus YOR270C, strain vph1, hits give low values 0.982 | S. cerevisiae deletion strains, locus YOR290C, strain snf2, hits give low values 0.981 | S. cerevisiae deletion strains, locus YOR316C, strain cot1, hits give low values 0.989 | S. cerevisiae deletion strains, locus YPL051W, strain arl3, hits give low values 0.987 | S. cerevisiae deletion strains, locus YPL055C, strain LGE1, hits give low values 1.04 | S. cerevisiae deletion strains, locus YPL078C, strain atp4, hits give low values 0.988 | S. cerevisiae deletion strains, locus YPL106C, strain sse1, hits give low values 0.97 | S. cerevisiae deletion strains, locus YPL240C, strain hsp82, hits give low values 0.999 | S. cerevisiae deletion strains, locus YPL241C, strain CIN2, hits give low values 1.01 | S. cerevisiae deletion strains, locus YPR119W, strain clb2, hits give low values 0.998 | S. cerevisiae deletion strains, locus YPR141C, strain kar3, hits give low values 0.995 | S. cerevisiae deletion strains, locus YPR163C, strain tif3, hits give low values 0.986 | S. cerevisiae deletion strains, locus YPR167C, strain met16, hits give low values 1 | S. cerevisiae deletion strains, strain wtn01, hits give low values 1.01 | S. cerevisiae strains, strain wild type, hits give low values 0.999
